Efa HMGR inh: blocks class II HMG-CoA reductase of Enterococcus faecalis. purified E. faecalis HMGR, NADPH absorbance 340 nm kinetic. inhibition, % at 10 µM. actives 0.41% (n = 190,000);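 active = inhibition above a set limit, the median over all tested compounds plus 3 SD, cut at about 9.5% in these data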;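 note: enzyme runs in reverse so mevalonate oxidation gives rising NADPH absorbance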
Arbovirus inh: arbovirus infection inhibition; arbovirus infection cell-based antiviral screen; inhibition, % at 10 µM; actives 0.37% (n = 200,000); AID 1251; in the data active = inhibition above about 30%
PKD1 kinase inh: PKD1 (human) kinase inhibition. Q15139. PKD1 kinase fluorescence polarization assay. inhibition, % (test concentration not listed). actives 0.056% (n = 200,000). AID 797; in the data active = inhibition above about 50%
Hsp70 activator: Hsp70 transcriptional activation, primary screen; HeLa Hsp70 promoter luciferase reporter, luminescence; scaled: vehicle 0, proteasome-inhibitor control 100%; actives 0.04% (n = 200,000); activation, % at 10 µM; AID 1203;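 active = activation above the mean across all tested compounds plus 3 SD, cutoff set per campaign, cut at about 5.5% in these data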
Wee1 stabilizer: human Wee1 degradation inhibition, primary screen. HeLa Luc-Wee1K328M stability, luciferase luminescence; 100% = proteasome inhibitor MG132 effect. reporter increase, % at 5 µM. actives 1.2% (n = 220,000). AID 1321;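 active = activation above the mean of all tested compounds plus 3 SD, set per screening run, cut at about 8.8% in these data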;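 note: cells exposed to compound for 20 h before luminescence read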
Target sequence (P30291 whole entry K328M): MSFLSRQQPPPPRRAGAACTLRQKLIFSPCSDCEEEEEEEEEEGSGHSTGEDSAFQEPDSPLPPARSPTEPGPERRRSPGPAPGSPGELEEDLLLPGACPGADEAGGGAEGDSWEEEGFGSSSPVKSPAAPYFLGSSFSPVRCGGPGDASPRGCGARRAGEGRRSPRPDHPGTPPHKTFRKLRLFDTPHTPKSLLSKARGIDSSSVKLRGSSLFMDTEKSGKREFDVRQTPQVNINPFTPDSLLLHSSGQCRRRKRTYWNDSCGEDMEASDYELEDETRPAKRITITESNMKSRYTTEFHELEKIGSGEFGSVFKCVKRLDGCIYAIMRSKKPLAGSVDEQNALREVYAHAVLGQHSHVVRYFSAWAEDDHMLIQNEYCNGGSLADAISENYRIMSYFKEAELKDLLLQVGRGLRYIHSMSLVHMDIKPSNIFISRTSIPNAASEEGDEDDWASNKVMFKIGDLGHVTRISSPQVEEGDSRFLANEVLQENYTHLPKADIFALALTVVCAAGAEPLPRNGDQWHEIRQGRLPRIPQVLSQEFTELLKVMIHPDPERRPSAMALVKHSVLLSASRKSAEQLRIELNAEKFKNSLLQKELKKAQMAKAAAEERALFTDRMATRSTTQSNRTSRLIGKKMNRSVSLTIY
Large screens that a line does not name were inactive. The list is not random: actives were taken first. Their share in the collection is about 2%.

CCOCCCn1c(=NC(=O)c2cccs2)c(C#N)cc2c(=O)n3ccccc3nc21	none (no result: Efa HMGR inh, Arbovirus inh, PKD1 kinase inh, Hsp70 activator)
Cc1c(C(=O)NCCCN2CCOCC2)oc2c1C1(CCC2)SCCS1	none
CN1C(=O)CC(C(=O)O)SC1=Nc1cc(Cl)cc(Cl)c1 (configuration not stated)	none
Cc1ccc2c(c1)sc1nc(=O)n(-c3ccccc3)c(=O)n12	Wee1 stabilizer 9.0 (no result: Efa HMGR inh, Arbovirus inh, PKD1 kinase inh, Hsp70 activator)
Cc1ccc(S(=O)(=O)N2CCC(=O)N(C(CO)Cc3ccccc3)CC2)cc1 (configuration not stated)	Efa HMGR inh 12
Cc1ccccc1NC(=O)Cn1c(CCC(=O)O)ccc1-c1cccs1	Efa HMGR inh 19
CCN(C(=O)COC(=O)c1cc(-c2ccccc2)nc2ccc(Br)cc12)C1CCS(=O)(=O)C1 (configuration not stated)	Wee1 stabilizer 9.2
CN(/C(=N\S(=O)(=O)c1ccccc1)c1ccccc1)c1ccc(O)cc1	none
OC1CCCN(CC(O)COC(c2ccccc2)c2ccccc2)C1 (configuration not stated)	none (no result: Efa HMGR inh, Arbovirus inh, PKD1 kinase inh, Hsp70 activator)
O=C(Nc1nnc(-c2ccc3c(c2)CCCC3)o1)c1c(F)cccc1F	Efa HMGR inh 10
O=C(C(=O)N1CCN(c2ccccc2)CC1)c1c[nH]c2ccccc12	Wee1 stabilizer 11
Nc1ccccc1NC1CCCCC1	none
COc1ccccc1/C=C/C(=O)NCC(=O)N1CCC(N(C)C2CCCC2)CC1	none
CC1CCc2nc(NC(=O)C3CC3)sc2C1 (configuration not stated)	none
COCCn1c(=S)[nH]c2cc(C(=O)N3CCc4ccccc43)ccc2c1=O	Wee1 stabilizer 11
CC(C)C(=O)NC(=S)Nc1ccccc1N1CCN(C(=O)c2ccccc2)CC1	Wee1 stabilizer 10
Cc1ccc(C(=O)C(OC(=O)c2cnccn2)c2ccccc2)cc1 (configuration not stated)	none
Cc1cc(NC(=O)c2cc3n(n2)C(C(F)(F)F)CC(c2ccco2)N3)no1 (configuration not stated)	Wee1 stabilizer 9.9
CCOC(=O)/C(N=Nc1c(C)n(C)n(-c2ccccc2)c1=O)=C(\C)O	Wee1 stabilizer 8.9
CC1=NN(C(=O)COc2cc(C)ccc2C(C)C)C(O)(c2ccccc2)C1 (configuration not stated)	Wee1 stabilizer 11 (no result: Efa HMGR inh, Arbovirus inh, PKD1 kinase inh, Hsp70 activator)
CNS(=O)(=O)c1cccc(C(=O)Nc2cccnc2)c1	Wee1 stabilizer 11
O=C(Nc1ccc(-c2cn3c(n2)SCC3)cc1)c1ccc2c(c1)OCO2	Efa HMGR inh 13
Cc1ccc(NC(=O)N2CCN(C/C=C/c3ccccc3)CC2)cc1	none
Nc1nc(CN2CCN(Cc3ccc4c(c3)OCO4)CC2)nc(Nc2ccccc2)n1	none
O=C(Nc1cccnc1)c1cccc(S(=O)(=O)N2CCCCC2)c1	Efa HMGR inh 12
Nc1nc(Nc2ccccc2F)nc(N2CCOCC2)c1[N+](=O)[O-]	Wee1 stabilizer 8.9 (no result: Efa HMGR inh, Arbovirus inh, PKD1 kinase inh, Hsp70 activator)
C=CCc1cccc2cc(C(=O)N3CCN(c4ccccn4)CC3)c(=O)oc12	none
Cc1cccc(NC(=O)C(=O)NCc2ccc3c(c2)OCO3)c1C	Efa HMGR inh 10
CCCCn1c(=O)c2ccccc2c2ccccc2c1=O	Efa HMGR inh 32
O=C(NC1=NCCS1)c1ccc(Cl)c(S(=O)(=O)N2CCCC2)c1	Arbovirus inh 32
CCCn1c(=S)[nH]c2ccccc2c1=O	Efa HMGR inh 15
CCOC(=O)c1nn(-c2ccccc2C)c2nc(Nc3ccccc3)cc(=O)n12	none
COC(=O)N1CCN(CCc2ccccc2)CC1	Efa HMGR inh 13
CCOC(=O)c1nn(-c2cccc(OC)c2)c2nc(Nc3ccccc3)cc(=O)n12	none
CN=C1SC(C(=O)Nc2ccccc2Cl)CC(=O)N1c1ccc(OC(F)(F)Cl)cc1 (configuration not stated)	none
C/C(=N\NC(=O)c1ccc(N/N=C(\C)c2ccc(O)cc2)cc1)c1ccc(O)cc1	none (no result: Efa HMGR inh, Arbovirus inh, PKD1 kinase inh, Hsp70 activator)
c1ccc2sc(-c3ccc4c(c3)OCO4)nc2c1	Wee1 stabilizer 14
N#C/C(=C\c1cc2ccccc2nc1N1CCCCC1)C(N)=O	Arbovirus inh 35
CCOC(=O)c1ccc(N(C(=O)c2cnccn2)C(C(=O)NC2CCCCC2)c2cn(C)nc2C)cc1 (configuration not stated)	Efa HMGR inh 15
O=C(N/N=C/c1ccc[nH]1)c1ccc(O)cc1	none
CC1CCCN(C(=O)CCCn2c(=S)[nH]c3ccccc3c2=O)C1 (configuration not stated)	Wee1 stabilizer 9.7
c1ccc(-c2nnc(SCc3nnc(-c4cccs4)o3)o2)cc1	Efa HMGR inh 16
Cc1ccccc1CSc1nnc([C@@H]2CCCN2)o1	none (no result: Efa HMGR inh, Arbovirus inh, PKD1 kinase inh, Hsp70 activator)
O=[N+]([O-])c1cccc(/C=N/NC2=NS(=O)(=O)c3ccccc32)c1	none
CCN1CCc2nc(NC(=O)CC(c3ccccc3)c3ccccc3)sc2C1	none
Cn1ccnc1SCC(=O)Nc1ccc2c(c1)OC(F)(F)O2	none
Brc1ccccc1-c1nnc(SCc2nc3ccccc3s2)o1	Arbovirus inh 34
CCN1C(=O)/C(=C/c2ccc(C)o2)N(C)C1=S	none
Cc1c(/C=N/NC(=O)C(C)(C)Oc2ccc(Cl)cc2)cnn1C	Wee1 stabilizer 9.9
C=CCOc1ccc(Br)cc1/C=N/O	none
CC(=O)Nc1ccc(NC(=O)c2ccc(NS(=O)(=O)c3cc(C(C)(C)C)ccc3C)cc2)cc1	none
O=C(NNC(=O)C(O)(c1ccccc1)c1ccccc1)C1CC1	Efa HMGR inh 11
CC(=O)/C(N=Nc1c(C)n(C)n(-c2ccccc2)c1=O)=C(\C)O	none
CSc1nnc(-c2ccccc2)c(-c2ccccc2)n1	Wee1 stabilizer 8.9 (no result: Efa HMGR inh, Arbovirus inh, PKD1 kinase inh, Hsp70 activator)
CC(C)CNC(CC(=O)O)c1ccccc1 (configuration not stated)	Wee1 stabilizer 9.6
CC1=NN(c2nc(-c3ccc(C)cc3)cs2)C(=O)C1N=Nc1ccc2ccccc2c1 (configuration not stated)	none
CCCc1c(C)[nH]c2ccc(NC(C)=O)cc2c1=O	Wee1 stabilizer 8.9
C=CCNC(=O)NC(=O)COC(=O)/C(C#N)=C/c1ccc(OC)cc1	none
CC(C)OCCCNC(=O)C(C)Oc1ccccc1 (configuration not stated)	none
Cc1ccc(N=Nc2ccc(O)c(/C=N\NC(=O)c3ccc(N)cc3)c2)cc1C	Wee1 stabilizer 9.5
CCC(C)(C)NC(=O)C(c1ccc(OC)cc1)N(CCOC)C(=O)CCC(=O)Nc1nccs1 (configuration not stated)	Efa HMGR inh 10
Cc1nn(C)cc1C(C(=O)NC1CCCCC1)N(C(=O)c1cnccn1)c1ccc(Oc2ccccc2)cc1 (configuration not stated)	none
CCOC(=O)c1nn(-c2ccc(Cl)cc2)c2nc(Nc3ccccc3)cc(=O)n12	Arbovirus inh 42
c1coc(CNc2c3c(nc4ncnn24)CCCC3)c1	none

Screening data as filed in PubChem BioAssay.
